The values below come from PubChem BioAssay AID1650 (Southern Research Specialized Biocontainment Screening …, 2009).

Potency and affinity values are given separately. Active and inactive are the calls of the source. Entries that show only a call come without a potency. No rule for the calls is given here.

A short description of the assay: host cell cytotoxicity of antiviral hits, dose response, cytotoxicity control for West Nile virus antiviral project, secondary assay (AID 1650). Particulars: Mammalian host cell viability, cytotoxicity counter-screen; series mostly up to 10 µM. (In general: Counterscreens check selectivity or assay interference.)
Take `COC(=O)C1(O)CC(C(C)C)=NN1C(=O)c1ccc(Cl)cc1` (stereo not drawn): the compound was classed as inactive. In the case of `O=C(NCCCN1CCCC1)c1ccc2c(c1)N(Cc1cccc(Cl)c1)C(=O)c1ccccc1S2=O` (stereo not drawn) it was “inactive”; in that of `CC(C)N1CCc2c(sc(NC(=O)c3ccc(C(=O)c4ccccc4)cc3)c2C(N)=O)C1`, “inactive”; in that of `O=C(CN1C(=O)/C(=C\c2cccc(Cl)c2)Sc2ccccc21)NCCCN1CCOCC1`, “inactive”. On to `CN1CCN(C(=O)CCN2C(=O)/C(=C/c3ccc(F)cc3)SC2=S)CC1`, for which the compound was called inactive. On to `COc1ccc(N=c2oc3ccc(OC)cc3cc2-c2nc3ccccc3[nH]2)cc1`, for which the compound was called inactive.

Consider `COc1ccc(-c2cc3c(=O)n(CC(=O)NCc4ccccc4F)ncn3n2)cc1`, for which the result was inactive. In the case of `CCOc1ccc2nc(N3CCCC(C(=O)NCCCN4CC(C)CC(C)C4)C3)sc2c1` (stereo not drawn), the compound was called inactive. For `COc1ccc(NC(=S)Nc2ccc3nsnc3c2)cc1`, the outcome was inactive. In the case of `Cc1ccc(-c2cc(C(=O)NCCCN3CCCC3)c3ccccc3n2)cc1C`, the call was inactive.

`O=[N+]([O-])c1cncc([N+](=O)[O-])c1Nc1cccc(O)c1`: the result was inactive.

Consider `CN1CCN(Cc2nc3ccccc3c(=O)n2Cc2nc(-c3ccccc3F)cs2)CC1`, for which the result was inactive. `Cc1c(NC(=O)COC(=O)c2cc(-c3ccc(-c4ccccc4)cc3)nc3ccccc23)c(=O)n(-c2ccccc2)n1C`: the call was inactive. Regarding `COC(=O)c1c(NC(=O)CCS(=O)(=O)c2ccccc2)sc2c1CCN(C)C2`, the compound was classed as inactive. Regarding `N#CC(C(=O)NC1CCCCC1)c1nc2ccccc2nc1N1CCN(c2ccc(F)cc2)CC1` (stereo not drawn), the outcome was inactive.

For the compound `COc1ccc(-c2cc(C(=O)c3c(N)n(C)c(=O)n(C)c3=O)c3ccccc3n2)cc1OC`, the compound was called inactive. Consider `O=[N+]([O-])c1ccc(COc2ccc(-c3[nH]ncc3-c3ccc(Cl)cc3)c(O)c2)cc1`, for which the compound was classed as inactive.

As to `Cc1cc(C)c(CSc2ncc(-c3ccc([N+](=O)[O-])cc3)[nH]2)c(C)c1`, the call was inactive. For `Cc1cc(C)cc(SCc2noc(C(=O)NCCCN3CCOCC3)c2C(=O)NCCCN2CCOCC2)c1`, the outcome was inactive. In the case of `COc1cc2cc(CN(CCc3ccccc3C)C(=S)NCCCN(C)C)c(=O)[nH]c2cc1OC` it was “inactive”.

In the case of `CCn1cc(CNCc2cn(C)nc2-c2ccc(C3CCCCC3)cc2)cn1`, the outcome was inactive. As to `CCOC(=O)c1cc(-c2ccc(OC)cc2F)nc2c1c(C)nn2CCC#N`, the result was inactive. The value for `COc1ccc(CCNC(=O)COc2ccc(S(=O)(=O)NCC(C)C)cc2Cl)cc1OC` was “inactive”.
